Data as given in the supplement of paper PMC4466140.

B1: unnamed (peptide)
chain: RRRIAYPFYPFKKLG

These binders were tested against SpBzz1-D2 (assay: SPOT peptide array binding signal intensity (averaged, normalized) (arbitrary units (background-subtracted, floor 0; scale differs between SH3 domains)); higher = stronger binding of the SH3 domain to the peptide).
How it was run: (§1)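 GST-SH3 fusions from four yeast species, purified on glutathione Sepharose, were incubated at 10 μg/ml overnight at 4°C on membranes of synthetic 15-mer peptides in which cysteines were replaced with serines. Binding signal is the normalized, background-subtracted spot intensity averaged over replicates, in domain-specific arbitrary units.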

Binder | SPOT peptide array binding signal intensity
B1 | ≤ 0

These binders were tested against SpCyk3 in the same assay as above.
How it was run: as §1

Binder | SPOT peptide array binding signal intensity
B1 | ≤ 0

The binders below were run against SpHof1 in the same assay as above.
How it was run: as §1

Binder | SPOT peptide array binding signal intensity
B1 | 37.5

What follows are binders tested against SpHof1-2 in the same assay as above.
How it was run: as §1

Binder | SPOT peptide array binding signal intensity
B1 | 12.5

These binders were tested against SpHof1-3 in the same assay as above.
How it was run: as §1

Binder | SPOT peptide array binding signal intensity
B1 | 225

Each binder was assayed against SpHse1 in the same assay as above.
How it was run: as §1

Binder | SPOT peptide array binding signal intensity
B1 | 745

What follows are binders tested against SpLsb1 in the same assay as above.
How it was run: as §1

Binder | SPOT peptide array binding signal intensity
B1 | 1.5

What follows are binders tested against SpLsb4 in the same assay as above.
How it was run: as §1

Binder | SPOT peptide array binding signal intensity
B1 | 47

Each binder was assayed against SpMyo1 in the same assay as above.
How it was run: as §1

Binder | SPOT peptide array binding signal intensity
B1 | 2.5

The binders below were run against SpNbp2 in the same assay as above.
How it was run: as §1

Binder | SPOT peptide array binding signal intensity
B1 | 394

Each binder was assayed against SpPex13 in the same assay as above.
How it was run: as §1

Binder | SPOT peptide array binding signal intensity
B1 | 5.5

These binders were tested against SpRvs167 in the same assay as above.
How it was run: as §1

Binder | SPOT peptide array binding signal intensity
B1 | 7.33

What follows are binders tested against SpSla1-D1-D2 in the same assay as above.
How it was run: as §1

Binder | SPOT peptide array binding signal intensity
B1 | ≤ 0

The binders below were run against SpSla1-D3 in the same assay as above.
How it was run: as §1

Binder | SPOT peptide array binding signal intensity
B1 | 1.5
